From the supplement of paper PMC10127200
Where a name gives a salt, the structure may show the parent alone.

Assays:
Assay in all cases: Euclidean distance of Cell Painting phenotypic profile (signed KS, 77 features) to DMSO centroid (dimensionless distance); 5 or 10 uM (library dependent); higher = stronger phenotypic change vs DMSO (phenoactivity)
Conditions in all cases: 48 h
[1] = system: 786-O
In short: (§1)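 Phenoactivity is computed as Euclidean distance to the median vehicle profile. The profiles, drawn from 77 Harmony features scored as signed Kolmogorov-Smirnov statistics versus same-plate vehicle wells, were corrected for plate position, correlation-weighted and replicate-averaged at the top dose. Stained cells were imaged confocally at 20X (9 fields/well) after 48 h with library compounds at 10 or 5 uM, 0.1% DMSO final, in five cancer lines and a healthy fibroblast line.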

[2] = system: A549
In short: as §1

[3] = system: DU145
In short: as §1

[4] = system: FB
In short: as §1

[5] = system: HEPG2
In short: as §1

[6] = system: OVCAR4
In short: as §1

Structure (SMILES) | Euclidean distance [1] | Euclidean distance [2] | Euclidean distance [3] | Euclidean distance [4] | Euclidean distance [5] | Euclidean distance [6]
CN1CCN(CCOc2cc(OC3CCOCC3)c3c(Nc4c(Cl)ccc5c4OCO5)ncnc3c2)CC1 [Saracatinib (AZD0530)] | 3.22 | 3.83 | 1.78 | 3.97 | 1.98 | 3.34
Cc1ccc(Nc2c(F)cccc2Cl)c(CC(=O)O)c1 [Lumiracoxib] | 1.54 | 0.989 | 0.9 | 1.33 | 0.549 | 1.36
NC(=O)[C@@H]1CCCN1C(=O)[C@H](Cc1c[nH]cn1)NC(=O)[C@@H]1CCC(=O)N1 [Protirelin] | 1.34 | 0.937 | 0.758 | 1.31 | 0.44 | 0.947
O=C(O)c1ccc2c(c1)nc(Nc1cccc(Cl)c1)c1ccncc12 [CX-4945 (Silmitasertib)] | 1.47 | 1.44 | 2.54 | 1.55 | 1.4 | 1.25
CN(CCOc1ccc(CC2SC(=O)NC2=O)cc1)c1ccccn1 (configuration not stated) [Rosiglitazone] | 1.31 | 0.979 | 0.878 | 1.79 | 0.962 | 1.14
O=C(O)[C@]1(Cc2cccc(Nc3nccs3)n2)CC[C@@H](Oc2cccc(Cl)c2F)CC1 | 2.59 | 3.36 | 0.648 | 0.818 | 0.498 | 2.16
CCn1cc(C(=O)O)c(=O)c2cc(F)c(N3CCNCC3)cc21 [Norfloxacin] | 1.28 | 0.791 | 0.924 | 1.26 | 0.65 | 1.01
Cc1ccc(C(=O)C(C)CN2CCCCC2)cc1 (configuration not stated) [Tolperisone HCl] | 0.966 | 0.611 | 1.08 | 0.909 | 0.439 | 0.725
O=NN(CCCl)C(=O)NCCCl [Carmustine] | 1.97 | 0.741 | 1.29 | 0.896 | 0.515 | 0.875
N[C@@H](CC(=O)O)C(=O)O [L-aspartic Acid] | 1.2 | 1.3 | 0.701 | 0.809 | 0.455 | 1.44
COc1cc2nccc(Oc3ccc(NC(=O)NC4CC4)c(Cl)c3)c2cc1C(N)=O [Lenvatinib (E7080)] | 2.11 | 0.779 | 1.02 | 3.36 | 1.02 | 1.33
Nc1nc(F)nc2c1ncn2[C@@H]1O[C@H](COP(=O)(O)O)[C@@H](O)[C@@H]1O [Fludarabine Phosphate] | 2.13 | 2.48 | 1.94 | 3.2 | 1.57 | 2.98
CC(C)NCC(O)c1ccc(NS(C)(=O)=O)cc1 (configuration not stated) [Sotalol] | 1.21 | 0.865 | 0.768 | 0.911 | 0.602 | 1.02
CS(=O)(=O)c1ccc([C@@H](O)[C@@H](CO)NC(=O)C(Cl)Cl)cc1 [Thiamphenicol] | 1.41 | 0.742 | 0.68 | 1.08 | 0.983 | 1.15
O=C(Nc1ccccc1)c1ccccc1O [Salicylanilide] | 0.807 | 0.631 | 0.393 | 0.532 | 0.798 | 0.892
C=C(CC)C(=O)c1ccc(OCC(=O)O)c(Cl)c1Cl [Ethacrynic Acid] | 1.19 | 1.01 | 1.03 | 1.17 | 1.05 | 1.14
CC(C)N(CCCNC(=O)Nc1ccc(C(C)(C)C)cc1)C[C@H]1O[C@@H](n2ccc3c(N)ncnc32)[C@H](O)[C@@H]1O | 1.04 | 0.769 | 0.92 | 1.18 | 0.5 | 0.755
CN(Cc1ccc(C(C)(C)C)cc1)Cc1cccc2ccccc12 [Butenafine HCl] | 0.641 | 0.57 | 0.938 | 0.74 | 0.375 | 1.15
c1cnc(NCc2ccc(CNc3ncccn3)cc2)nc1 | 1.17 | 0.784 | 0.977 | 0.642 | 0.488 | 1.22
CN(C)C(=O)[C@H](O)[C@H](Cc1ccccc1)NC(=O)c1cc2cc(Cl)ccc2[nH]1 | 0.476 | 0.757 | 0.712 | 1.01 | 1.05 | 0.908
c1cnc(N2CCN(Cc3ccc4c(c3)OCO4)CC2)nc1 [Piribedil] | 1.19 | 0.769 | 1.21 | 1.05 | 0.645 | 0.899
NS(=O)(=O)c1cc(C2(O)NC(=O)c3ccccc32)ccc1Cl (configuration not stated) [Chlorthalidone] | 0.738 | 0.425 | 1.18 | 1.4 | 0.481 | 0.876
O=C(/C=C/c1ccc(O)cc1)c1ccc(O)cc1O [Isoliquiritigenin] | 0.936 | 1.2 | 1.16 | 0.82 | 0.786 | 0.885
Nc1ncnc2c1ncn2[C@@H]1O[C@H](CO)[C@@H](O)[C@H]1O [Adenosine] | 1.13 | 2.77 | 1.12 | 0.92 | 0.753 | 1.22
Cc1cnc(NC(=O)C2=C(O)c3ccccc3S(=O)(=O)N2C)s1 [Meloxicam] | 0.664 | 0.746 | 2.37 | 0.881 | 1.84 | 0.784
CC(C)COCC(CN(Cc1ccccc1)c1ccccc1)N1CCCC1 (configuration not stated) [Bepridil hydrochloride] | 1.64 | 2.55 | 2.06 | 1.65 | 1.94 | 1.73
C=CC(=O)N1CCC(Oc2cc3c(Nc4ccc(Cl)c(Cl)c4F)ncnc3cc2OC)CC1 [Poziotinib (HM781-36B)] | 1.98 | 3.02 | 2.11 | 2.99 | 3.43 | 2.12
